Common to all, as to experiment: Primary qHTS to identify gynecologic anti-cancer compounds using libraries of approved drugs and bioactive compounds (AID 1345084); also: nearly all actives have a fitted effect of over 55% in size
Holding throughout (settings): Gynecologic cancer cell panel viability, ATPlite luminescence, 48 h; series mostly up to 57.5 µM

Assay [1] deals with SKOV3. The essentials: (§1)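 Five-concentration response, 48 h; readout is ATP-driven luciferase luminescence.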
In assay [2] the test system is Tov-21-G. A digest of the protocol:
as §1

In assay [3] the test system is Tov112D. The essentials:
as §1

The structures appear in SMILES notation. Inconclusive results are not listed. A number with no mark means an inactive call. Calls of active or inactive are those of the source. Calls follow the shape of the dose curve; as a rule, active = well fitted cell-killing curve with a large enough effect; inconclusive = small, poorly fitted or top-dose-only effect, or effect the other way; inactive = flat fitted curve, though single readings scatter.
Potency is read from the fitted curve at half-maximal effect.

Regarding `C/C(=C\CO[C@@H]1O[C@H](CO[C@H]2OC[C@](O)(CO)[C@H]2O)[C@@H](O)[C@H](O)[C@H]1O)C(C)(C)O`, the Potency result in assay [1], in assay [2] and in assay [3] was “inactive” in each case.

Turning to `COc1cc2c(cc1O)C1(Cc3ccc4c(c3C1O)OCO4)[N+](C)([O-])CC2` (centres undefined), the Potency entry in assay [1], in assay [2] and in assay [3] was “inactive” in each case.

With `CCCCCCCOc1cc2c(cc1/C(C)=C/c1ccc(C(=O)O)cc1)C(C)(C)CCS2(=O)=O`, the Potency result in assay [1], in assay [2] and in assay [3] was “inactive” each time.

For `COC(CCc1ccc(O)cc1)CC(=O)CCc1ccc(O)cc1` (centres undefined), the Potency result in assay [1], in assay [2] and in assay [3] was “inactive” each time.

`C=C1/C(=C/C=C2\CCC[C@]3(C)[C@@H]([C@H](C)/C=C/[C@@H](C)C(C)C)CC[C@@H]23)C[C@@H](O)C[C@@H]1O`: the Potency result in assay [1], in assay [2] and in assay [3] was “inactive” each time.

`CCN(CC)CCCS(=O)(=O)N[C@H](CCc1ccccc1)c1nc(Cc2ccc(Br)cc2)no1`: the Potency result in assay [1], in assay [2] and in assay [3] was “inactive” in each case.

For `C/C=C(/C)C(=O)OC1C=C2C3C(C)C(C)C(OC(=O)C(C)C(C)O)CC3(C)CCC2(C)C2(C)CC(OC(C)=O)C3C(C)(C)C(O)C(=O)CC3(C)C12` (centres undefined), the Potency entry in assay [1], in assay [2] and in assay [3] was “inactive” throughout.

As for `CN(C)CCOc1cc(NS(=O)(=O)c2c(Cl)cc(C(F)(F)F)cc2Cl)ccc1Cl`, the Potency result in assay [1], in assay [2] and in assay [3] was “inactive” each time.

For the compound `Cc1cc(-c2cc(OC(=O)c3ccccc3)ccc2Cl)cc2nnc(Nc3ccc(OCCN4CCCC4)cc3)nc12`, the Potency result in assay [1], in assay [2] and in assay [3] was “inactive” each time.

With `CC(C)CCNC(=O)c1ccc2c(c1)nc(Nc1n[nH]c3ccc(-c4ccccc4OC(F)(F)F)cc13)n2C1CCC(O)CC1` (centres undefined), the Potency entry in assay [1], in assay [2] and in assay [3] was “inactive” each time.

As for `O=C(COc1ccc2ccccc2c1Br)Nc1cccnc1`, the Potency result in assay [1], in assay [2] and in assay [3] was “inactive” throughout.

For the compound `c1cc(NC2CCNCC2)nc(-c2cnc3ccccn23)c1`, the Potency in assay [1] was 8.91 µM (active); in assay [2] it was 15.8 µM (active); in assay [3], 20 µM (active).

Turning to `CCCc1ccc(OCC(=O)N(Cc2nc(-c3cccnc3)no2)C(C)C)cc1`, the Potency result in assay [1], in assay [2] and in assay [3] was “inactive” in each case.

For `O=C(NCc1ccc(OC(F)(F)F)cc1)C1c2c(F)cccc2C(=O)N1CCc1ccccn1` (centres undefined), the Potency entry in assay [1], in assay [2] and in assay [3] was “inactive” each time.

With `CCNC1(C(N)=O)CN(c2nc(C)nc3c(-c4ccc(Cl)cc4)c(-c4ccccc4Cl)nn23)C1`, the Potency entry in assay [1], in assay [2] and in assay [3] was “inactive” each time.

On to `FC(F)(F)c1ccccc1-c1cc(C(F)(F)F)c2nc(C3=NOC4(CCCCC4)C3)[nH]c2c1`, for which the Potency entry in assay [1], in assay [2] and in assay [3] was “inactive” throughout.

In the case of `CNc1cccc(CCOc2ccc3c(c2)CN(CC(F)(F)F)C(=O)[C@H](CC(=O)O)C3)n1`, the Potency in assay [1] was 1.78 µM (active); in assay [2] it was 0.501 µM (active). Further, the Potency entry in assay [3] was “inactive”.

For `Cc1cc(OCCCS(C)(=O)=O)cc(C)c1-c1cccc(COc2ccc3c(c2)OCC3CC(=O)O)c1` (centres undefined), the Potency entry in assay [1], in assay [2] and in assay [3] was “inactive” each time.

For `CC(C)[C@@H](c1ccc(C(F)(F)F)cc1CN(Cc1cc(C(F)(F)F)cc(C(F)(F)F)c1)c1nnn(C)n1)N1CCC(C(=O)O)CC1`, the Potency entry in assay [1], in assay [2] and in assay [3] was “inactive” throughout.

As to `C=C1CC2OC(=O)C(=C)C2C(O)/C=C(\C)CCC1O` (centres undefined), the Potency result in assay [1], in assay [2] and in assay [3] was “inactive” throughout.

In the case of `OC(CC1c2ccccc2-c2cncn21)C1CCCCC1` (centres undefined), the Potency entry in assay [1], in assay [2] and in assay [3] was “inactive” each time.

For `C/C=C(/C)C(=O)O[C@@H]1C[C@@H](OC(=O)CC(C)C)C2(C)C3C(=O)C=C(C)C2C3C1(C)C` (some centres undefined), the Potency result in assay [1], in assay [2] and in assay [3] was “inactive” each time.

In the case of `COc1ccc(-c2csc(NC(=O)[C@H]3CCCCN3S(=O)(=O)c3ccc(C)cc3)n2)cc1`, the Potency entry in assay [1], in assay [2] and in assay [3] was “inactive” in each case.

Turning to `O=C(N[C@H](Cc1cscn1)C(=O)N[C@@H](CC1CCCCC1)[C@@H](O)[C@@H](O)C1CC1)c1nc2ccccc2[nH]1`, the Potency result in assay [1], in assay [2] and in assay [3] was “inactive” in each case.

`CCCN(CCc1ccsc1)C1CCc2c(O)cccc2C1` (centres undefined): the Potency entry in assay [1], in assay [2] and in assay [3] was “inactive” throughout.

Consider `CCC/C=C/c1cc2c(C=O)c(O)c(CC=C(C)C)cc2o1`, for which the Potency result in assay [1], in assay [2] and in assay [3] was “inactive” each time.

In the case of `CC(C)Oc1ccc(-c2cnc3c(-c4ccnc5ccccc45)cnn3c2)cc1`, the Potency result in assay [1], in assay [2] and in assay [3] was “inactive” each time.

For the compound `CC(NCCCc1cccc(C(F)(F)F)c1)c1cccc2ccccc12` (centres undefined), the Potency entry in assay [1], in assay [2] and in assay [3] was “inactive” in each case.

For the origin of these results see PubChem BioAssay (NCATS).
